The text below walks through data of PubChem BioAssay (NCI).

This is part of a sample that, as a whole, favours compounds with a hit. Of some 79,000 tested, about 15% had one in any assay. A number with no mark means an inactive call. Active and inactive are the calls of the source. Rule as the data show it: active = growth inhibition above about 70%; inactive = the rest.

Assay [1] in a line: NCI Yeast Anticancer Drug Screen. Data for the rad50 strain (AID 155).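 Also: 0% = growth of vehicle-only cultures of the same strain.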 As to conditions: S. cerevisiae rad50 strain growth inhibition; at 50.0 µM; stronger effect = higher value. Summed up: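 Cells are treated with compound, grown, and their growth is then scored against vehicle-only cultures of the same repair-deficient yeast strain.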
A short description of assay [2]: NCI Yeast Anticancer Drug Screen. Data for the mec2-1 strain (AID 157). As to conditions: S. cerevisiae mec2-1 strain, at 50.0 µM, stronger effect = higher value. Put shortly: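 Compounds were applied to mec2-1 yeast cells. Their growth was then compared with that of vehicle-treated cultures to give growth inhibition.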
Assay [3] is described as follows: NCI Yeast Anticancer Drug Screen. Data for the sgs1 mgt1 strain (AID 161).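 Also: 0% = growth of cultures given vehicle only.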 As to conditions: S. cerevisiae sgs1 mgt1 strain, at 50.0 µM, stronger effect = higher value. Put shortly:
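Compounds are added to genetically altered yeast, and growth is compared with cultures given vehicle alone to give percent inhibition.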

Assay [4] is described as follows: NCI Yeast Anticancer Drug Screen. Data for the cln2 rad14 strain (AID 165).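 Also: 0% = growth equal to vehicle treated cultures.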 As to conditions: S. cerevisiae cln2 rad14 strain, at 50.0 µM, stronger effect = higher value. Put shortly: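 Strain: cln2 rad14 yeast, altered in cell cycle control and DNA damage repair. Read-out: growth inhibition vs vehicle.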
The nature of assay [5]: NCI Yeast Anticancer Drug Screen. Data for the bub3 strain (AID 167). As to conditions: S. cerevisiae bub3 mutant strain, at 50.0 µM, stronger effect = higher value. Summed up:
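Part of a panel of yeast mutants defective in DNA damage repair or cell cycle regulation. Each strain is grown with compound, and inhibition is calculated relative to solvent-treated cultures.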

The nature of assay [6]: NCI Yeast Anticancer Drug Screen. Data for the mlh1 rad18 strain (AID 175). As to conditions: S. cerevisiae mlh1 rad18 strain growth inhibition; at 50.0 µM; stronger effect = higher value. Summed up:
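A repair-deficient yeast strain is exposed to test compound, and growth is scored relative to vehicle-treated controls.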

For the compound `CC(=O)c1c[nH]cc1CO`, the growth inhibition was -1.7% in assay [1]; 7.8% in assay [2]; 8.85% in assay [3]; 11.3% in assay [4]; 11.6% in assay [5]; -7.75% in assay [6].

With `CCOC(=O)/C(=C/c1ccc(C#N)cc1)N(CC)CC`, the growth inhibition was -3.95% in assay [1]; -13.1% in assay [2]; -9% in assay [3]; 24.4% in assay [4]; -3.9% in assay [5]; -9.25% in assay [6].

For `NC(=O)CC1(C(=O)O)c2ccccc2-c2ccccc21`, the growth inhibition in assay [1] is 17.1%; in assay [2], -14.2%; in assay [3], 2.65%; in assay [4], -7.55%; in assay [5], 14.6%; in assay [6], -3.95%.

Regarding `CC(=O)Nc1ccc(-c2nnc(SCC(=O)Nc3ccccc3C)o2)cc1`, the growth inhibition in assay [1] was -6.55%; in assay [2] it was -5.25%; in assay [3] it was -19.9%; in assay [4] it was 4.65%; in assay [5], -8.55%; in assay [6] it was -18.1%.

On to `Cc1ccc2cccc(OC(=O)Nc3cc(Cl)c(Cl)cc3Cl)c2n1`, for which the growth inhibition was -5.7% in assay [1]; -17.8% in assay [2]; 4.5% in assay [3]; -4.8% in assay [4]; -14.2% in assay [5]; 3.9% in assay [6].

Consider `NCC(=O)Nc1ccc(Cl)cc1C(=O)c1ccc[nH]1`, for which the growth inhibition in assay [1] is 1.4%; in assay [2], -16%; in assay [3], -27.6%; in assay [4] it was -42.4%; in assay [5], -53.5%; in assay [6] it was 0.85%.

Take `CCc1nc(N)nc(N)c1-c1ccc(NCCN)c(N)c1`: the growth inhibition is 3.4% in assay [1]; 6.35% in assay [2]; 5.15% in assay [3]; -6.05% in assay [4]; 12.2% in assay [5]; 8.5% in assay [6].

On to `O=Cc1[nH]c(=S)[nH]c(=O)c1Cc1cccc(Cl)c1`, for which the growth inhibition was 63.9% in assay [1]; 35.2% in assay [2]; 83.2% (active) in assay [3]; 56.2% in assay [4]; 77.5% (active) in assay [5]; 83.2% (active) in assay [6].

Regarding `CCO/C(O)=c1/s/c(=C2/SC(=S)N(c3ccc(C)cc3)C2=O)n(-c2ccccc2)c1=N`, the growth inhibition in assay [1] is -3.8%; in assay [2], -16.8%; in assay [3], -16.4%; in assay [4] it was -55.5%; in assay [5], -21.4%; in assay [6], -28.4%.

Consider `O=C1NC(N2CCOCC2)=N/C1=C\c1ccccc1O`, for which the growth inhibition in assay [1] was -1.3%; in assay [2] it was -26%; in assay [3], -7.8%; in assay [4], -8.65%; in assay [5], 16.1%; in assay [6] it was 81.2% (active).

Regarding `COc1ccc(OC)c(C(=O)C=C(C(F)(F)F)C(F)(F)F)c1`, the growth inhibition is -7.65% in assay [1]; -0.95% in assay [2]; -3.8% in assay [3]; -41.6% in assay [4]; -9.3% in assay [5]; 58.9% in assay [6].

In the case of `N/C(=N\S(=O)(=O)c1cc(C(F)(F)F)cc(C(F)(F)F)c1)c1ccncc1`, the growth inhibition in assay [1] was 4.95%; in assay [2] it was 11.2%; in assay [3], 23.9%; in assay [4], 1.3%; in assay [5], 19.6%; in assay [6], 24.7%.

For `Cc1ccc(S(=O)(=O)NNS(=O)(=O)c2ccc(C)cc2)cc1`, the growth inhibition in assay [1] was 5%; in assay [2], 9.6%; in assay [3], 26.9%; in assay [4], -5.95%; in assay [5] it was 12.7%; in assay [6], 17.2%.

For the compound `CC(=O)OC(Cn1cncn1)(Cn1cncn1)c1ccc(Cl)cc1Cl`, the growth inhibition in assay [1] was 43.6%; in assay [2], 32.5%; in assay [3], 58.3%; in assay [4] it was 46.8%; in assay [5], 39.8%; in assay [6] it was 56.7%.

For the compound `CCOC(=O)\C(C#N)=C/C=C(C)/C(C)=C/Nc1ccc([N+](=O)[O-])cc1[N+](=O)[O-]`, the growth inhibition is 10.9% in assay [1]; 7.85% in assay [2]; -18.4% in assay [3]; -5.2% in assay [4]; 0.8% in assay [5]; 22.6% in assay [6].

As to `CN(c1nc(=[N+](C)C)ss1)C1CCCCC1`, the growth inhibition was 9.4% in assay [1]; 17.2% in assay [2]; 16.1% in assay [3]; -39.5% in assay [4]; -12.8% in assay [5]; 15.2% in assay [6].

With `COc1ccc(/C=N/NC(=O)c2cnc3[nH]c(=O)n(C)c(=O)c3c2)cc1`, the growth inhibition was 10.7% in assay [1]; 10.3% in assay [2]; 30.6% in assay [3]; 5.45% in assay [4]; 11.2% in assay [5]; 22.4% in assay [6].

For the compound `O=C(O)C1CC2C3CC(C(=O)O)C(C3)C2C1` (stereo unspecified), the growth inhibition was -15.8% in assay [1]; -24.7% in assay [2]; -5.55% in assay [3]; -1.85% in assay [4]; -10.8% in assay [5]; -13.9% in assay [6].

For `CC(c1ccccc1)C(O)S(=O)(=O)O` (stereo unspecified), the growth inhibition in assay [1] is 6.95%; in assay [2], 3.7%; in assay [3], 7.35%; in assay [4] it was -5.05%; in assay [5], 17.3%; in assay [6] it was -0.35%.

On to `CC(O)C(NC(=O)c1cnc2ccccc2n1)C(=O)O` (stereo unspecified), for which the growth inhibition in assay [1] is -8.45%; in assay [2], -5.1%; in assay [3], 17.8%; in assay [4], -17.1%; in assay [5], 15.9%; in assay [6], -11.8%.

With `O=c1[nH]cnc2c1sc(=S)n2-c1ccccc1`, the growth inhibition in assay [1] was 7.15%; in assay [2] it was -10.5%; in assay [3], 10.2%; in assay [4], 6.7%; in assay [5] it was -12.3%; in assay [6], -2.4%.

Take `COCc1ccnn1-c1ccccc1C`: the growth inhibition in assay [1] is -5.85%; in assay [2] it was 13.5%; in assay [3], 9.3%; in assay [4], -8.45%; in assay [5], 5.2%; in assay [6] it was -6.05%.

As for `CCCCCc1ccccn1`, the growth inhibition in assay [1] was 0.9%; in assay [2] it was 19.1%; in assay [3] it was -25.4%; in assay [4], -29.3%; in assay [5], 12.1%; in assay [6], -11.2%.

On to `COc1ccc(N2C(=O)CCC2=S)cc1`, for which the growth inhibition in assay [1] was -5.35%; in assay [2], 8.55%; in assay [3], 6.8%; in assay [4], -4.5%; in assay [5] it was -7.9%; in assay [6], 15.5%.

As to `O=C(c1nc2ccc([N+](=O)[O-])cc2[nH]c1=O)C(O)c1ccc2c(c1)OCO2` (stereo unspecified), the growth inhibition is 32.4% in assay [1]; -9.25% in assay [2]; -11.1% in assay [3]; 11.1% in assay [4]; -1.25% in assay [5]; 0.35% in assay [6].

For the compound `NC(=S)C(=S)NCCO`, the growth inhibition is 19.2% in assay [1]; 1.7% in assay [2]; -5.7% in assay [3]; -68.2% in assay [4]; -2.7% in assay [5]; -12.1% in assay [6].

Turning to `c1ccc(C2=NC(c3ccccc3)N=C(c3ccccc3)N2)cc1`, the growth inhibition in assay [1] is -0.75%; in assay [2], 10.3%; in assay [3], 6.1%; in assay [4] it was -6%; in assay [5], 9.75%; in assay [6] it was 13.2%.

Take `CCC1(CN(C)C)CC/C(=C\c2ccc(OC)c(OC)c2)C1=O` (stereo unspecified): the growth inhibition in assay [1] is 13.2%; in assay [2] it was 0%; in assay [3] it was -1.25%; in assay [4], 15.9%; in assay [5], 7.8%; in assay [6], 25.2%.

As for `COC(=O)c1nc(N)nc(C(=O)OC)c1C(=O)c1ccc(Cl)cc1Cl`, the growth inhibition in assay [1] was 7.25%; in assay [2], -0.6%; in assay [3] it was -15.5%; in assay [4], 3.6%; in assay [5] it was -8.3%; in assay [6], -3.25%.

`CC(=O)OC1CC2C(C)(CCC3C2(C)CCC2(C)C4CC(C)(C)CCC4(C)CCC32C)C1C` (stereo unspecified): the growth inhibition is -28.2% in assay [1]; -18.3% in assay [2]; -7.5% in assay [3]; 2.75% in assay [4]; -3.2% in assay [5]; 3.2% in assay [6].

On to `CNc1ccc(C(=O)O)cc1C(F)(F)F`, for which the growth inhibition in assay [1] is -0.35%; in assay [2] it was -1.45%; in assay [3], -6%; in assay [4] it was 0.65%; in assay [5], -32.6%; in assay [6], 8.85%.

For the compound `CCCC(C)C(=O)OC1CCCC1` (stereo unspecified), the growth inhibition in assay [1] is 11%; in assay [2], -8.1%; in assay [3] it was 5.3%; in assay [4], -5.1%; in assay [5] it was 13.6%; in assay [6], 2.95%.

As for `CCC(=O)Oc1cccc2ccccc12`, the growth inhibition in assay [1] is -14.4%; in assay [2], -26.9%; in assay [3], -14.8%; in assay [4] it was -14.3%; in assay [5] it was -24.9%; in assay [6], -8.05%.

For `COC1(OC)CCCCCCCCC(OC)(OC)CCCCCCCC1`, the growth inhibition in assay [1] is 7.5%; in assay [2], -18.4%; in assay [3], -10.4%; in assay [4], 13%; in assay [5] it was 16.2%; in assay [6], -8.2%.

For `Fc1cccc(Cl)c1/C=N\N=C1c2ccccc2-c2ccccc21`, the growth inhibition in assay [1] is -8.1%; in assay [2], 21.9%; in assay [3], -22.4%; in assay [4], -20.1%; in assay [5], -57.8%; in assay [6], -15.8%.

Take `Cc1[nH]ccc2c3ccc(=O)cc3n(S(=O)(=O)O)c12`: the growth inhibition in assay [1] was 10.7%; in assay [2] it was -8.3%; in assay [3], -1.45%; in assay [4], 18.4%; in assay [5], 16.8%; in assay [6], -7.25%.
